Twelve molecules from the supplement of paper PMC6992640 can be followed below.

The test system of the test is HCI01 (cells of a triple-negative basal-like breast cancer xenograft). Nature of the test: cell viability of combination (% of vehicle); higher = less cytotoxic. Conditions: 1 µM; 72 h; partner dose: 10 nM. Here is the method:
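PDX cells were treated for 72 h with each drug at 1 µM plus carfilzomib (10 nM; 100 nM for WHIM2). Luciferase viability is expressed as percent of vehicle.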
As for `CCCCc1oc2ccccc2c1C(=O)c1cc(I)c(OCCN(CC)CC)c(I)c1.Cl` [Amiodarone HCl] + CC(C)C[C@H](NC(=O)[C@H](CCc1ccccc1)NC(=O)CN1CCOCC1)C(=O)N[C@@H](Cc1ccccc1)C(=O)N[C@@H](CC(C)C)C(=O)[C@@]1(C)CO1 [Carfilzomib], the “cell viability of combination” value is 90.8.
Under `[O-]n1ccccc1=S.[O-]n1ccccc1=S.[Zn+2]` [Zinc Pyrithione] + CC(C)C[C@H](NC(=O)[C@H](CCc1ccccc1)NC(=O)CN1CCOCC1)C(=O)N[C@@H](Cc1ccccc1)C(=O)N[C@@H](CC(C)C)C(=O)[C@@]1(C)CO1 [Carfilzomib] stands 68.3; under `Cc1cc(Nc2ncc(Cl)c(Nc3ccccc3S(=O)(=O)C(C)C)n2)c(OC(C)C)cc1C1CCNCC1` + CC(C)C[C@H](NC(=O)[C@H](CCc1ccccc1)NC(=O)CN1CCOCC1)C(=O)N[C@@H](Cc1ccccc1)C(=O)N[C@@H](CC(C)C)C(=O)[C@@]1(C)CO1 [Carfilzomib], 81.5; under `COc1cc2ncnc(Nc3ccc(F)c(Cl)c3)c2cc1NC(=O)C=CCN1CCCCC1` + CC(C)C[C@H](NC(=O)[C@H](CCc1ccccc1)NC(=O)CN1CCOCC1)C(=O)N[C@@H](Cc1ccccc1)C(=O)N[C@@H](CC(C)C)C(=O)[C@@]1(C)CO1 [Carfilzomib], 68.1.
`CN1CCN(c2ccc(C(=O)/N=c3\[nH][nH]c4ccc(Cc5cc(F)cc(F)c5)cc34)c(NC3CCOCC3)c2)CC1` [Entrectinib] + CC(C)C[C@H](NC(=O)[C@H](CCc1ccccc1)NC(=O)CN1CCOCC1)C(=O)N[C@@H](Cc1ccccc1)C(=O)N[C@@H](CC(C)C)C(=O)[C@@]1(C)CO1 [Carfilzomib]: the “cell viability of combination” value is 90.7.
As for `CCCCc1oc2ccc(NS(C)(=O)=O)cc2c1C(=O)c1ccc(OCCCN(CCCC)CCCC)cc1.Cl` [Dronedarone HCl] + CC(C)C[C@H](NC(=O)[C@H](CCc1ccccc1)NC(=O)CN1CCOCC1)C(=O)N[C@@H](Cc1ccccc1)C(=O)N[C@@H](CC(C)C)C(=O)[C@@]1(C)CO1 [Carfilzomib], the “cell viability of combination” value amounted to 92.3.
Under `COC(=O)NC(C(=O)NC(Cc1ccccc1)C(O)CN(Cc1ccc(-c2ccccn2)cc1)NC(=O)C(NC(=O)OC)C(C)(C)C)C(C)(C)C` (configuration not stated) [Atazanavir] + CC(C)C[C@H](NC(=O)[C@H](CCc1ccccc1)NC(=O)CN1CCOCC1)C(=O)N[C@@H](Cc1ccccc1)C(=O)N[C@@H](CC(C)C)C(=O)[C@@]1(C)CO1 [Carfilzomib] stands 79.8; under `CC(C)N=c1cc2n(-c3ccc(Cl)cc3)c3ccccc3nc-2cc1Nc1ccc(Cl)cc1` [Clofazimine] + CC(C)C[C@H](NC(=O)[C@H](CCc1ccccc1)NC(=O)CN1CCOCC1)C(=O)N[C@@H](Cc1ccccc1)C(=O)N[C@@H](CC(C)C)C(=O)[C@@]1(C)CO1 [Carfilzomib], 71.9; under `Clc1ccc(C(Cn2ccnc2)OCc2c(Cl)cccc2Cl)c(Cl)c1.O=[N+]([O-])O` (configuration not stated) [Isoconazole nitrate] + CC(C)C[C@H](NC(=O)[C@H](CCc1ccccc1)NC(=O)CN1CCOCC1)C(=O)N[C@@H](Cc1ccccc1)C(=O)N[C@@H](CC(C)C)C(=O)[C@@]1(C)CO1 [Carfilzomib], 92.6.
Take `CC(C)C[C@H](NC(=O)[C@H](Cc1ccccc1)NC(=O)c1cnccn1)B(O)O` [Bortezomib] + CC(C)C[C@H](NC(=O)[C@H](CCc1ccccc1)NC(=O)CN1CCOCC1)C(=O)N[C@@H](Cc1ccccc1)C(=O)N[C@@H](CC(C)C)C(=O)[C@@]1(C)CO1 [Carfilzomib]: the “cell viability of combination” value came out at 28.8.
Under `Cc1c(C(=O)NN2CCCCC2)nn(-c2ccc(Cl)cc2Cl)c1-c1ccc(Cl)cc1` [Rimonabant] + CC(C)C[C@H](NC(=O)[C@H](CCc1ccccc1)NC(=O)CN1CCOCC1)C(=O)N[C@@H](Cc1ccccc1)C(=O)N[C@@H](CC(C)C)C(=O)[C@@]1(C)CO1 [Carfilzomib] stands 78.4.
On to `CC(C)(C)c1ccc(C(O)CCCN2CCC(C(O)(c3ccccc3)c3ccccc3)CC2)cc1` (configuration not stated) [Terfenadine] + CC(C)C[C@H](NC(=O)[C@H](CCc1ccccc1)NC(=O)CN1CCOCC1)C(=O)N[C@@H](Cc1ccccc1)C(=O)N[C@@H](CC(C)C)C(=O)[C@@]1(C)CO1 [Carfilzomib], for which the “cell viability of combination” value is 77.1.
